# In the supplement of paper PMC10127200:
# Where a name gives a salt, the structure may show the parent alone.
# Experiments:
# Assay in all cases: Euclidean distance of Cell Painting phenotypic profile (signed KS, 77 features) to DMSO centroid (dimensionless distance); 5 or 10 uM (library dependent); higher = stronger phenotypic change vs DMSO (phenoactivity)
# Details in all cases: 48 h
# [1] = system: 786-O
# How it was run: (§1)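 At 10 or 5 uM, as set by the library, and 0.1% DMSO final, compounds were applied for 48 h to five cancer lines and one healthy fibroblast line. Stained cells were imaged confocally at 20X in 9 fields per well, and Harmony extracted 77 features scored as signed Kolmogorov-Smirnov statistics against vehicle wells on the same plate. Profiles underwent plate-position correction, correlation weighting and replicate averaging at the top dose. Phenoactivity is the Euclidean distance from each such profile to the median vehicle profile.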
# [2] = system: A549
# How it was run: as §1
# [3] = system: DU145
# How it was run: as §1
# [4] = system: FB
# How it was run: as §1
# [5] = system: HEPG2
# How it was run: as §1
# [6] = system: OVCAR4
# How it was run: as §1
SMILES,Euclidean distance [1],Euclidean distance [2],Euclidean distance [3],Euclidean distance [4],Euclidean distance [5],Euclidean distance [6]
NC(=O)OCC(COC(N)=O)c1ccccc1 [Felbamate],1.13,0.883,0.57,1.58,0.405,0.882
Nc1nc2ccc(OC(F)(F)F)cc2s1 [Riluzole],1.03,0.891,2.58,1.3,0.688,0.739
O=C(O)COc1nn(Cc2ccccc2)c2ccccc12 [Bendazac],1.07,0.905,1.13,1.39,0.558,1.32
COc1ccc(COc2ccc(Cc3cnc(N)nc3N)cc2OC)cc1,0.708,1.1,0.739,1.13,2.08,0.792
CN(C)c1cc(NC(=O)CNC(C)(C)C)c(O)c2c1C[C@H]1C[C@H]3[C@H](N(C)C)C(O)=C(C(N)=O)C(=O)[C@@]3(O)C(O)=C1C2=O [Tigecycline],1.81,0.996,1.03,1.6,1.09,1.18
C=CCOc1ccccc1OCC(O)CNC(C)C (stereo not drawn) [Oxprenolol HCl],0.863,0.819,1.56,1.21,0.783,0.994
CC(C)CCN1c2nc(Nc3cc(F)c(O)c(F)c3)ncc2N(C)C(=O)C1C (stereo not drawn),1.38,1.84,2.16,1.49,0.771,2.61
CN(C)CCc1c[nH]c2ccc(CS(=O)(=O)N3CCCC3)cc12 [Almotriptan Malate],1.05,0.798,0.545,1.14,1.78,1.51
O=[N+]([O-])c1cncn1CCN1CCOCC1 [Nimorazole],0.827,0.551,1.21,0.76,1.18,0.937
CC(=O)OCC(=O)[C@@]1(O)CC[C@H]2[C@@H]3CCC4=CC(=O)CC[C@]4(C)[C@H]3[C@@H](O)C[C@@]21C [Hydrocortisone acetate],1.17,2.28,1.4,1.96,1.05,1.41
CC(C)Nc1cccnc1N1CCN(C(=O)c2cc3cc(NS(C)(=O)=O)ccc3[nH]2)CC1 [Delavirdine (mesylate)],1.18,0.811,2.31,1.56,0.607,1.51
N#C[C@@H]1CCCN1C(=O)CNC12CC3CC(CC(O)(C3)C1)C2 [Vildagliptin (LAF-237)],1.09,1.02,1.43,0.918,0.836,1.21
CC1(C)S[C@@H]2[C@H](NC(=O)[C@H](N)c3ccccc3)C(=O)N2[C@H]1C(=O)OCOC(=O)[C@@H]1N2C(=O)C[C@H]2S(=O)(=O)C1(C)C [Sultamicillin Tosylate],1.06,1.18,0.926,1.01,0.775,0.992
Cc1ccc(/C=C2/C(=O)C3(C)CCC2C3(C)C)cc1 (stereo not drawn) [4-Methylbenzylidene camphor],1.01,1.2,0.926,0.895,0.613,1.22
C[C@H](Oc1cc(-c2cnn(C3CCNCC3)c2)cnc1N)c1c(Cl)ccc(F)c1Cl [(S)-crizotinib],3.79,3.26,2.55,4.85,3.67,2.78
OCCN(CCO)c1nc(N2CCCCC2)c2nc(N(CCO)CCO)nc(N3CCCCC3)c2n1 [Dipyridamole],1.24,0.954,1.33,0.963,0.833,0.968
CO/N=C(\C(=O)N[C@@H]1C(=O)N2C(C(=O)O)=CCS[C@H]12)c1csc(N)n1 [Ceftizoxime sodium],0.557,0.807,1.33,1.07,0.578,0.958
COc1cc([C@@H]2c3cc4c(cc3[C@@H](O[C@@H]3O[C@@H]5CO[C@@H](c6cccs6)O[C@H]5[C@H](O)[C@H]3O)[C@H]3COC(=O)[C@H]23)OCO4)cc(OC)c1O [Teniposide],2.74,3.77,4.38,3.23,3.39,3.66
O=C(c1ccc(OCCCc2c[nH]cn2)cc1)C1CC1 [Ciproxifan],1.15,1.15,1.03,0.829,0.908,1.15
Cc1ccc(NS(=O)(=O)c2cccc(C#N)c2)c2[nH]cc(C#N)c12,1.84,2.34,1.67,1.89,2.04,2.09
Cc1[nH]c2ccccc2c1CCNCc1ccc(/C=C/C(=O)NO)cc1 [Panobinostat],3.44,4.4,4.84,3.48,4.4,3.58
COc1ccc(C(=O)Nc2sc3c(c2C(N)=O)CCCC3)cc1OC,1.04,2.61,1.02,0.845,0.747,2.82
CN(C)[C@@H]1C(O)=C(C(N)=O)C(=O)[C@@]2(O)C(O)=C3C(=O)c4c(O)cccc4[C@@](C)(O)[C@H]3[C@H](O)[C@@H]12 [Oxytetracycline Dihydrate],1.33,0.832,1.09,1.19,1.9,1.3
N[C@@H](Cc1cc(I)c(Oc2cc(I)c(O)c(I)c2)c(I)c1)C(=O)O [L-Thyroxine],1.38,1.12,1.19,0.961,0.718,1.45

SMILES,Euclidean distance [1],Euclidean distance [2],Euclidean distance [3],Euclidean distance [4],Euclidean distance [5],Euclidean distance [6]
Nc1nc2[nH]cnc2c(=S)[nH]1 [Thioguanine],1.65,2.5,1.48,0.807,3.13,2.12
CCOC(N)=O [Urethane],1.2,0.492,0.675,0.718,0.46,1.46
O=C(O)CCNC(=O)c1ccccc1 [Betamipron],0.807,1.17,1.01,0.869,0.988,1.34
Cc1c(Cc2ccc3ccccc3n2)c2cc(F)ccc2n1CC(=O)O,1.27,1.14,0.888,1.16,2.13,1.52
C[C@@H](N)[C@H]1CC[C@H](C(=O)Nc2ccncc2)CC1,3.12,3.33,3.45,2.59,1.02,3.15
Nc1nc(Cl)nc2c1ncn2[C@@H]1O[C@H](CO)[C@@H](O)[C@@H]1F [Clofarabine],3.26,2.36,2.96,3.41,3.02,3.09
Nc1nc(N)c2nc(-c3cccc(O)c3)c(-c3cccc(O)c3)nc2n1,1.06,1.73,1,1.45,2.84,1.02
CC(=O)Nc1ccc(NC(=S)NC(=O)c2ccc(C(C)(C)C)cc2)cc1 [Tenovin-1],2.16,1.83,0.772,0.753,1.08,1.03
CO[C@H]1/C=C\C=C(/C)C(=O)NC2=CC(=O)C(NCCN(C)C)=C(C[C@@H](C)C[C@H](OC)[C@H](O)[C@@H](C)/C=C(\C)[C@@H]1OC(N)=O)C2=O,2.76,2.89,4.03,3.32,3.56,2.71
CC[C@@H]1C(=O)N(C)c2cnc(Nc3ccc(C(=O)N[C@H]4CC[C@H](N5CCN(CC6CC6)CC5)CC4)cc3OC)nc2N1C(C)C [Volasertib (BI 6727)],4.44,4.28,4.03,5.55,3.66,4.01
C[N+](C)(C)CC(=O)O [Betaine],1.1,0.84,0.542,0.947,1.41,0.81
C[C@@H](NC(=O)c1ncnc(N)c1Cl)c1ncc(C(=O)Nc2cc(C(F)(F)F)c(Cl)cn2)s1,1.57,2.12,1.59,1.41,0.931,1.52
O=S1(=O)CCN(CN2CCS(=O)(=O)NC2)CN1 [Taurolidine],1.32,0.797,0.913,1.04,0.654,1.46
COc1nc(C)cnc1NS(=O)(=O)c1cccnc1-c1ccc(-c2nnco2)cc1 [Zibotentan (ZD4054)],1.49,0.567,0.656,0.844,1.11,0.898
NC(=O)c1cccnc1 [Nicotinamide (Vitamin B3)],0.857,0.597,2.86,0.938,0.669,1.28
COc1c(O[C@@H]2O[C@H](CO)[C@@H](O)[C@H](O)[C@H]2O)cc2c(c1OC)-c1ccc(SC)c(=O)cc1[C@@H](NC(C)=O)CC2 [Thiocolchicoside],0.819,0.537,0.944,1.41,0.502,1.21
CC1=C(C(=O)O)N2C(=O)[C@@H](NC(=O)[C@H](N)C3=CCC=CC3)[C@H]2SC1 [Cefradine],0.837,0.567,0.805,1.14,0.578,0.907
CC(C)(C)NC(=O)[C@@H]1CN(Cc2cccnc2)CCN1C[C@@H](O)C[C@@H](Cc1ccccc1)C(=O)N[C@H]1c2ccccc2C[C@H]1O [Indinavir Sulfate],0.896,0.551,0.801,0.953,0.739,1.27
Cc1ccccc1OCC(O)CO (stereo not drawn) [Mephenesin],0.824,0.804,0.895,1.13,0.549,1.86
COc1cc2ncnc(Nc3ccc(O)c(Br)c3)c2cc1OC,1.36,1.35,1.92,1.7,1.64,0.933
C=C(C)[C@@H]1CC[C@]2(CO)CC[C@]3(C)[C@H](CC[C@@H]4[C@@]5(C)CC[C@H](O)C(C)(C)[C@@H]5CC[C@]43C)[C@@H]12 [Betulin],1.24,0.846,1.07,1.2,0.765,1.1
CC(=O)c1cc([N+](=O)[O-])c(Sc2cccc(Cl)c2Cl)s1,0.465,0.706,0.528,0.668,0.869,1.26
CCN(CC)Cc1ccc2cc(COC(=O)Nc3ccc(C(=O)NO)cc3)ccc2c1 [Givinostat (ITF2357)],2.68,3.9,2.88,3.63,4.2,3.32
CC(=C(CCO)SSCC1CCCO1)N(C=O)Cc1cnc(C)nc1N (stereo in doubt) [Fursultiamine],1.19,0.749,0.785,1.06,0.579,1.17
